dFosB activator – activators of mouse delta FosB homodimer. P13346. purified delta FosB, TAMRA-CDK5 oligo fluorescence polarization; percent of positive-control signal above neutral wells. activation, % at 25 µM. hit rate 0.99% among 340,000. AID 493131;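 active = mean activation above about 17%, with every replicate also reaching it, limit read from the data, passing the limit was not always enough; inconclusive = only one of the two conditions met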
Target sequence (P13346 whole entry, looked up): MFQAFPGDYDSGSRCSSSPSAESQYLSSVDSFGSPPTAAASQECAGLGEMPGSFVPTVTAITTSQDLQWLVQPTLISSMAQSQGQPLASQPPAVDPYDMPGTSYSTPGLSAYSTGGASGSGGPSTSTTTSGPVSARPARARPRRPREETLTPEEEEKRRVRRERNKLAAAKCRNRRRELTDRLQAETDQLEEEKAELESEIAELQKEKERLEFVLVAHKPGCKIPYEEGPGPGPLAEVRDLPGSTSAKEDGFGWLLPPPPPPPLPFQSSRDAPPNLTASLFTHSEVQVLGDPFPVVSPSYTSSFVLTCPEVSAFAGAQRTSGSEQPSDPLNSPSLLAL
Platelet DG rel – platelet dense granule release activity. hit rate 0.22% among 300,000. human platelet-rich plasma, SFLLRN dense granule ATP release, luminescence. AID 1663. inhibition, %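 (compounds screened at 7.5 µM in platelet-rich plasma)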;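 active = mean replicate score, as percent of positive control, at or above 50; inconclusive = mean below 50 but at least one replicate at or above 50; inactive = mean and every replicate below 50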
HSF1 inh – HSF1 inhibition | NIH3T3-HGL HSE-luciferase, MG132-induced, luminescence 8 h; hits give low values | AID 2098 | hit rate 0.77% among 300,000 | activity change, negative = inhibition, % at 7.5 µM (by protocol);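 active = more than half of replicate wells show activity change below -50%, luminescence cut by over half; inconclusive = some wells, but at most half, below -50%; inactive = no replicate well below -50%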;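 also: luciferase reports HSF-1 transcriptional activity via heat shock element; 0% = median of DMSO wells and -100% = zero luminescence signal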
HSP90 inh – HSP90 refolding inhibition in rabbit reticulocyte lysate; hit rate 0.91% among 290,000; AID 1789; inhibition, % at 5.6 µM; luciferase refolding luminescence, 3 h;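 active = inhibition above the screen-wide mean plus 3 SD, computed separately per campaign, cut at about 16% in these data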;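 also: 0% = DMSO wells and 100% = 60 µM geldanamycin wells; inhibitors lower the luminescence because luciferase stays unfolded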
MPTP inh – permeability transition pore inhibition; isolated mouse mitochondria, Ca2+ swelling absorbance, 30 min; hit rate 1.4% among 360,000; AID 602449; inhibition, % at 10 µM;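 active = inhibition of 50% or more, scaled per plate between neutral and stimulator controls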;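 also: 0% = DMSO wells given calcium and 100% = 1 mM EGTA wells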
HSF1 activator – increases HSF-1 driven luciferase reporter signal | activation, % at 9 µM | hit rate 1.7% among 300,000 | NIH3T3-HGL HSF-1 luciferase reporter, MG132, 8 h; 100% = twice DMSO control signal | AID 504408;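 active = mean replicate activation of at least 50% with a set share of replicates each reaching 50%; inconclusive = only one of those two conditions met; inactive = mean below 50% and too few replicates reaching it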;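 also: 0% = median of the neutral control wells and 100% = twice that signal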
HSP90 confirm – confirmation of HSP90 inhibitors; rabbit reticulocyte lysate, luciferase refolding luminescence, 3 h; inhibition, % at 5.9 µM; shares compounds with HSP90 inh; hit rate 64% among 2,300; in the data active = inhibition above about 18%;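 also: 0% = vehicle wells and 100% = reference inhibitor wells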
luciferase ctr – counter-screen for HSP90 inhibitors: inhibitors of firefly luciferase | hit rate 48% among 2,300 | AID 1847 | inhibition, % at 5.9 µM | shares compounds with HSP90 inh | purified native firefly luciferase, luminescence;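 active = inhibition above the mean inhibition of all tested sample wells plus 3 SD, cut at about 10% in these data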;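 also: 0% = DMSO with luciferase and 100% = wells lacking luciferase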
Active calls of the source: *; ? = inconclusive; . = not tested or not shown. Most compounds without a hit are left out; they make up all but 4.9% or so of the library.

SMILES	dFosB activator	Platelet DG rel	HSF1 inh	HSP90 inh	MPTP inh	HSF1 activator	HSP90 confirm	luciferase ctr
CNC1=C(N(C(C)=O)c2ccc(Br)cc2)C(=O)c2ccccc2C1=O	-12.1	-4.1	-33.3	63.0*	1.7	-40.2	11.9	-7.5
COc1ccccc1NS(=O)(=O)c1cc(NC(=O)c2ccc3ccccc3n2)ccc1Cl	5.0	1.7	24.9	-6.3	-1.0	38.4	.	.
CCN(CC)P(=O)(Nc1ccc([N+](=O)[O-])cc1)c1c(C)nn(CCC#N)c1NC(=O)c1ccc(Cl)cc1 (stereo not drawn)	-9.6	9.8	4.6	57.4*	1.0	40.4	14.2	-7.9
COc1cc(/C=C(\C#N)C(=O)Nc2ccc(C(=O)O)cc2)ccc1OC(=O)c1cccc(F)c1	-15.4	2.2	-4.7	-3.1	0.6	11.5	.	.
CSCCC(N=C(NS(=O)(=O)c1ccc(C)cc1)c1ccccc1)C(=O)O (stereo not drawn)	1.0	-2.1	.	-3.2	1.4	.	.	.
CCOC(=O)/C(C#N)=C\c1cc(C)n(-c2ccccc2)c1C	-9.6	8.8	-62.8*	49.9*	0.3	-68.7	62.7*	61.7*
O=C(/C=C/Nc1ccc(F)cc1Br)c1ccccc1	1.0	52.3*	-66.1*	18.8*	1.3	-70.8	89.0*	82.5*
CC12CCC=CC1=C(C=O)C1C2CCC2(C)C(O)CCC12 (stereo not drawn)	-5.8	.	.	.	-0.8	.	.	.
Cc1cc(/C=N/Nc2nc(N)ncc2[N+](=O)[O-])c(C)n1-c1cccc(C(F)(F)F)c1	.	9.2	-1.7	33.8*	.	-4.3	28.5*	16.3*
Cc1ccc(S(=O)(=O)n2c(N)nc3cc(C)c(C)cc32)cc1	.	.	.	.	1.3	.	.	.
CCN(CC(=O)NCc1cccs1)C(=O)c1ccc(S(=O)(=O)Nc2ccccc2C)cc1	-12.8	2.8	11.4	.	-0.5	1.5	.	.
O=C(Nc1ccc(N2CCOCC2)cc1)c1cnsn1	1.4	13.1	-37.9	70.6*	-1.0	-40.9	82.6*	76.3*
CCOC(=O)CSc1nc2cc(C(=O)NCC3CCCO3)ccc2c(=O)n1Cc1ccco1 (stereo not drawn)	-8.5	-2.8	0.9	-1.4	1.0	5.8	.	.
COc1ccc(OC)c(Cc2nnc(CCC(=O)NC3C4CC5CC(C4)CC3C5)o2)c1 (stereo not drawn)	-6.2	-8.1	-6.1	17.8*	2.3	5.0	-7.4	-6.4
Cc1cc2ccccc2n1CCNC(=O)c1cccs1	-12.2	-1.2	-3.7	23.0*	0.3	-5.1	39.4*	-3.3
C=CCCCN(Cc1ccccc1)S(=O)(=O)c1ccccc1Br	1.1	-6.0	7.4	.	-0.2	19.2	.	.
CCNC(=S)NNC(=O)c1cc(-c2ccc(OCC)cc2)nc2ccccc12	-17.9	103.4*	-40.6	50.0*	1.6	-55.0	73.6*	25.3*
COc1ccc(-c2cnc(C(O)c3ccc(C(C)(C)C)cc3)[nH]2)cc1 (stereo not drawn)	.	.	.	.	1.4	.	.	.
O=C(COC(=O)CC1c2ccccc2CCN1S(=O)(=O)c1ccc(F)cc1)Nc1ccccc1 (stereo not drawn)	-6.0	5.0	-3.6	-1.1	-0.1	-8.0	.	.
CC1(C(=O)NS(=O)(=O)c2ccccc2OC(F)(F)F)CCN1C(=O)c1ccco1 (stereo not drawn)	.	.	.	.	0.5	.	.	.
c1ccc2nc(-c3nc4ccccc4o3)ccc2c1	-44.1	?	-14.2	32.3*	-1.2	-20.2	81.1*	76.2*
COc1ccccc1-c1nc(-c2ccccn2)no1	-15.9	25.2	-9.8	46.7*	0.7	-7.1	78.0*	65.1*
Cc1nc(-c2ccc(S(=O)(=O)Oc3ccc(Cl)cc3Cl)s2)cs1	-12.2	-9.2	3.1	-2.8	6.0	11.8	.	.
Cc1nc(NC(N)=S)sc1C(=O)Nc1ccccc1	-2.3	8.8	-4.5	18.8*	5.7	-5.1	25.9*	-6.7
C=CCn1c(SCC(=O)N(C)CC(=O)Nc2ccc(C)cc2)nnc1-c1ccncc1	-1.8	.	.	.	0.7	.	.	.
SMILES	dFosB activator	Platelet DG rel	HSF1 inh	HSP90 inh	MPTP inh	HSF1 activator	HSP90 confirm	luciferase ctr
O=C(Nc1ccc(N2CCOCC2)cc1)c1cnccn1	-10.1	21.9	0.9	45.7*	-0.6	21.5	67.0*	43.5*
COc1cccc(CN2CCNC(=O)C2CC(=O)NCCOc2cccnc2)c1 (stereo not drawn)	-2.5	1.7	-6.9	-0.9	1.9	4.8	.	.
Cc1ccc2c(c1)Cc1nc3ccccc3nc1-2	-41.3	26.6	7.0	26.8*	1.1	20.7	70.9*	62.6*
COc1ccc(C(=O)N2CCOCC2)cc1S(=O)(=O)N1CCCc2ccccc21	-11.0	2.2	-3.5	20.1*	-0.3	4.9	0.8	-6.1
CC(=O)Nc1ccc(NC(=S)NC(=O)c2cc3ccccc3o2)cc1	-4.1	-3.1	9.0	-2.0	-0.7	35.4	.	.
Nc1ccc(CCNc2ncnc3c2ncn3[C@@H]2O[C@H](CO)[C@@H](O)[C@H]2O)cc1	-0.9	14.7	-5.0	.	-0.4	6.8	.	.
Cn1cccc1-c1cc(C(=O)N/N=C/c2ccc(Cl)cc2)[nH]n1	-7.5	-0.4	-4.5	19.1*	0.8	-3.0	2.4	-5.1
Cc1ccc(CN=c2c([N+](=O)[O-])nn(-c3ccc4c(c3)OCCO4)n2O)cc1	-9.9	0.7	45.2	-2.3	1.9	?	.	.
COc1ccccc1CNC(=O)COc1cc2c(c3oc(=O)cc(C)c13)CCC(C)(C)O2	-8.8	1.2	-2.0	4.0	0.0	-9.6	.	.
Cc1cc(/C=C2\SC(=S)N(C)C2=O)c(C)n1-c1ccc(O)cc1	-13.4	0.6	-51.8*	60.0*	38.4	-50.7	82.2*	81.7*
COc1cc(/C=N/NC(=Nc2ccc(C)cc2)c2nc3ccccc3s2)ccc1O	-1.4	8.0	-73.1*	57.3*	-1.6	-76.4	56.8*	49.2*
COc1cccc(/C=N/Nc2ncnc(N)c2[N+](=O)[O-])c1OC	-1.9	31.6	2.3	26.7*	2.9	-1.1	79.5*	62.3*
Cc1nc(NC(=O)c2ccccc2)sc1-c1csc(NCc2ccco2)n1	-6.2	-3.3	13.1	48.3*	0.5	16.4	28.9*	-12.9
N/C(=N\OC(=O)c1ccccc1Cl)c1ccccc1	-5.1	40.3	9.3	1.2	0.9	25.9	.	.
Cc1nc(NC(=O)c2ccccc2)sc1-c1csc(Nc2ccc(C(=O)O)cc2)n1	3.9	14.5	23.6	30.9*	0.2	21.3	7.8	-25.6
Cc1ccc(C(=O)NCCSC(C)(C)C)cc1[N+](=O)[O-]	-4.2	7.3	15.2	-4.0	0.8	28.4	.	.
Cc1ccc(OCC(=O)NC(=S)Nc2ccccn2)c(Br)c1	0.0	-11.5	-62.8*	72.5*	3.5	-65.7	80.4*	79.4*
Cc1ccc(C(=O)/C=C/Nc2ccccn2)cc1	-8.5	64.1*	-61.6*	66.3*	7.0	-65.9	95.7*	91.0*
Cc1ccc(N2CC(O)=C(c3nc4ccccc4c(=O)[nH]3)C2=N)cc1C	13.0	0.0	0.0	25.0*	-1.0	5.0	-11.0	-10.0
O=C(c1ccc(N2CCOCC2)cc1)c1cccs1	-1.2	0.9	13.8	18.1*	2.2	26.9	42.2*	21.2*
O=C(NCC(=O)N(c1ccc(F)cc1)C(C(=O)NC1CCCC1)c1ccncc1)c1ccco1 (stereo not drawn)	0.4	4.0	1.3	0.3	-2.5	-9.8	.	.
COC(=O)c1sc(NC(=O)CSc2nnnn2-c2cccc(OC)c2)nc1C	3.7	0.7	-2.0	20.4*	0.5	-2.0	1.3	-6.9

Compound activity: PubChem, several laboratories
